We go through 40 molecules from PubChem BioAssay (NCI).

Molecules are shown by their SMILES. This is part of a sample that, as a whole, favours compounds with a hit. Of some 83,000 tested, about 20% had one in any assay.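 Plates (96-well) were seeded with cells, treated with compound at one concentration, and incubated for 48 hours before percent growth was determined.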 Unmarked numbers belong to inactive results. Calls of active or inactive are those of the source. The calls were made as follows: active = growth percent below 10; inactive = the rest.

In this assay the test system is HL-60(TB) leukemia. The assay can be described thus: NCI-60 one-dose screen, 48 h (100 = growth as untreated, 0 = no growth, -100 = all killed). The settings on record: 10 µM unless noted.
Consider `O=CCCCC(O)C=O` (stereo not given), for which the growth is 92.2%. The figure for `COc1ccc(CNCCN2C(=O)c3ccc4c5c(ccc(c35)C2=O)C(=O)N(CCNCc2ccc(OC)c(OC)c2OC)C4=O)c(OC)c1OC` is -43.2% (active).

Regarding `O=C(N/N=C/c1cccc([N+](=O)[O-])c1)c1ccc(Br)o1`, the growth was 103%. The figure for `Cc1cc(C)c2c(n1)sc1c(Nc3ccc(Cl)cc3)ncnc12` is -19.1% (active).

On to `O=C(N/N=C/c1ccc(O)cc1O)c1cccnc1`, for which the growth is -17.2% (active). `COc1ccc2c(c1)/C(=C\c1c[nH]c3ccc(F)cc13)C(=O)N2`: the growth is 88.3%.

On to `CCOC(=O)C(=Cc1c(-c2ccccc2)[nH]c2ccccc12)C(=O)OCC`, for which the growth is -52% (active). The value for `COc1cc(O)c2c(=O)c3c(CC=C(C)C)cc(OC)c(O)c3oc2c1` was -15.9% (active); that for `CCSCC1CC(O)(c2ccccc2)C(c2ccccc2)C(c2ccc(F)cc2)O1` (stereo not given) was -12.5% (active); that for `CCCCCC(=O)OCc1ccc(Cl)c(Cl)c1` was 97.2%. The figure for `CCCCCCCCCCCCCCCC(=O)O[C@@H]1[C@@H](O)[C@@H](O)C([C@H](NC(=O)[C@@H]2C[C@@H](CCC)CN2C)[C@H](C)Cl)O[C@@H]1SC` (stereo not given in full) is 98.6%; for `COc1cc(/C=N/NC(=O)c2ccc(C(F)(F)F)nc2Nc2ccc(Cl)cc2C)ccc1O` it is 4.41% (active); for `CCN(CC)CC(O)CNc1ccnc2cc(Cl)c(Cl)cc12` (stereo not given) it is 92.2%. The value for `CC(Cc1nnc(SCC(=O)Nc2ccc(I)cc2)n1N)c1ccccc1` (stereo not given) was 158%; that for `Cc1ccc(Cc2cnc(NC(=O)/C=C/c3cccc(C)c3)s2)cc1` was -15.4% (active). Regarding `CNC(=O)Nc1ccc(-c2ccc3ncnc(Nc4cccc(Cl)c4)c3c2)cc1`, the growth was 76.2%. The value for `O=C(CSc1nc(-c2ccc(Cl)cc2)cn1-c1ccc(Cl)cc1)c1ccc(Br)cc1` was 97.1%. As to `O=C(COc1cccc(/C=C2\Oc3ccc4ccccc4c3C2=O)c1)c1ccc(Cl)cc1`, the growth is 107%.

As to `CCc1ccc2c(c1)N(CCO)C1=C(C(=O)OC1)C2c1cccc(Br)c1` (stereo not given), the growth was -9.76% (active). The figure for `COc1ccc(NC(=O)c2ccc(NC3=C(c4ccc(Cl)cc4)C(=O)NC3=O)cc2)cc1` is 80.3%; for `Cn1c2ccccc2c2ccccc21` it is 95.9%.

Turning to `O=c1c2cccc3c(NC4CCCCC4)ccc(c32)c2nc3ccccc3n12`, the growth was 62.6%. As to `COc1ccc2c(c1)C(=O)c1c-2c(=O)n(CCCCCCC(=O)NO)c2ccccc12`, the growth was 12.7%.

`Cc1c(-c2ccc(-c3ccccc3F)cc2)nc2ccc(F)cc2c1C(=O)O`: the growth is 5.22% (active). The figure for `COc1ccc(C(=O)c2cc3c(N)c(C(=O)Nc4ccc(Cl)cc4)sc3nc2C)cc1` is 62.9%. In the case of `Clc1cccc(Cl)c1Cn1c(-c2cncs2)nc2ccccc21`, the growth is 56.6%.

On to `CCOC(=O)c1cc(C(=O)c2ccc(OC)c(OC)c2)n2c1ccc1ccc3cccnc3c12`, for which the growth was 3.73% (active). In the case of `O=C(Nc1ccccc1)Nc1ccc(Nc2ncnc3sc4c(c23)CCCC4)cc1`, the growth is 97%.

On to `CCN(CC)CCC(CNc1ccnc2cc(Cl)ccc12)c1ccc(O)cc1` (stereo not given), for which the growth was -1.95% (active).

For the molecule `CCOC(=O)c1ccc(Nc2ncnc3c2cnn3-c2cccc(F)c2)cc1`, the growth is 109%.

Regarding `CC1(C)[C@@H](O)CC[C@]2(C)[C@H]3CC[C@@H]4[C@H]5[C@H](C(=O)/C=C/c6ccc(C(F)(F)F)cc6)CC[C@]5(CO)CC[C@@]4(C)[C@]3(C)CC[C@@H]12`, the growth is 28.1%. The value for `COc1cccc(C(c2cc3c(cc2O)OCO3)N2CCOCC2)c1OC` (stereo not given) was 97.1%; that for `c1ccc2cc(Cn3c[n+](Cc4ccc5ccccc5c4)c4ccccc43)ccc2c1` was -66.3% (active).

`CC(=O)C1N=NCC1c1ccccc1` (stereo not given): the growth is 96.8%. The value for `COc1ccc(-c2cc(C(=O)N3N=C(c4ccc(N)cc4)CC3c3ccccc3)c3ccccc3n2)cc1` (stereo not given) was -28% (active); that for `C/C=C(\C)C(C(=O)NC1CCCCC1)N(C(=O)C1CCc2cc(F)ccc2O1)c1ccc([N+](=O)[O-])cc1` (stereo not given) was 82.4%; that for `O=C(O)C1C[C@](O)(c2ccc(F)cc2)[C@@H](c2ccc(F)cc2)O1` (stereo not given in full) was 91.6%. The value for `CCN(CC)CCN1C(=O)c2c(c(C)c3c(oc4cc(O)ccc43)c2C)C1=O` was -50.6% (active); that for `COc1ccc(/C(C)=C(\c2ccc(Cl)cc2)c2ccc(OCCCN(C)C)cc2)cc1` was 67.1%; that for `Cc1nc(NC(=S)Nc2ccc(F)cc2)sc1C(=O)NNC(=S)Nc1ccc(F)cc1` was 48.3%.
